Measurements reported in ChEMBL document CHEMBL3988442, “University of Dundee, Small-Polar-MMV Screening Library” (2021).
Hit rate of the full screen: of about 48,000 compounds, about 13,000 (27%) showed an effect of 50% or more. The list shows a part of the results.

The molecules below were run on Wolbachia pipientis (assay: Anti-Wolbachia Cell-Based Screen). Conditions: 5 µM.
Assay type: functional
Design: scale not given: in the data most compounds retested in dose-response had high values

Row | Compound | Percent Effect
1 | CCOCC1CC2(CCN(C(=O)C3CCSCC3)CC2)CO1 (stereo unspecified) | -12.12%
2 | Cc1nc(-c2nc(C(=O)NC3CC3)c3ccccn23)cn1C(C)C | 96.1%
3 | CC(C)C(C#N)N1CCN(C(=O)c2cc(-c3ccccn3)no2)CC1 (stereo unspecified) | -9.203%
4 | O=C(CSc1ccc(F)c(F)c1)NS(=O)(=O)c1ccc2c(c1)OCCO2 | -0.1688%
5 | Cc1cc(N2CCC(Cc3ccncc3)C2)ncn1 (stereo unspecified) | 95.84%
6 | COCCN(Cc1ccc(F)cc1Cl)C(=O)c1csnn1 | 2.289%
7 | CC1=C(C(=O)N(C)Cc2n[nH]c3c2CCCCC3)C(C)NC(=O)N1 (stereo unspecified) | 97.58%
8 | COCCn1ccc(NCc2scnc2C)n1 | 1.852%
9 | CC(=O)Nc1nc(-c2ccc(C)c(C)c2)c[nH]1 | -24.79%
10 | COC(=O)[C@H]1CN(S(C)(=O)=O)CCN1S(C)(=O)=O | -6.679%
11 | F[C@@H]1CN(Cc2cccnc2)C[C@@H]1OCc1nc2ccccc2[nH]1 | 10.94%
12 | OCCn1nnnc1Cc1ccc(Br)cc1 | -3.897%
13 | Cc1nc(CNC2CCN(Cc3ccccc3)C2)sc1C (stereo unspecified) | -5.508%
14 | CC(C)CC(c1nc(-c2cnn(C)c2)no1)N1CCCCC1=O (stereo unspecified) | 17.74%
15 | CCN1CCO[C@@H]2CN(C(=O)NCc3ccccc3)CC[C@@H]2C1 | 91.66%
16 | CNC(=O)c1nc(CN2CCOC(C(F)(F)F)C2)no1 (stereo unspecified) | -14.11%
17 | Cc1nc(CN2CC(CCCc3ccccn3)(C(=O)N(C)C)C2)co1 | 55.58%
18 | CS(=O)(=O)CCOCCNc1ccc(C(F)(F)F)cc1C#N | -20.16%
19 | CC(C)(C)c1nnc(NCC(=O)N2CCc3sccc3C2)s1 | 0.7468%
20 | CC(=O)N1CCC2(CC1)[C@@H]1CN(Cc3cccnc3)C[C@@H]1C(=O)N2C | -30.73%
21 | CCn1ccc(NC(=O)CCc2c(C)nn(C)c2C)n1 | 89.06%
22 | CCCS(=O)(=O)N1CCC2(CCCN(c3ncc(F)cn3)C2)C1 (stereo unspecified) | 14.12%

Row | Compound | Percent Effect
23 | COCCC(=O)N1C[C@H](C(C)C)[C@@H](N(C)C)C1 | 108.6%
24 | CCc1n[nH]c(SCC(=O)N2CCc3[nH]nc(C4CCC4)c3C2)n1 | -5.998%
25 | O=S(=O)(CC1CCCN1S(=O)(=O)c1cccnc1)c1ccccc1 (stereo unspecified) | 115.5%
26 | CCCNc1ncc(CN2C[C@H]3CC[C@@H]2CN(C2CCOCC2)C3)cn1 | 7.731%
27 | COCc1ncn(Cc2nc(-c3ccc(OC)c(OC)c3)oc2C)n1 | 7.274%
28 | CC(=O)N1CCC(Cc2cccc(-c3c(C)noc3C)n2)C1 (stereo unspecified) | 135.5%
29 | CC1(C(=O)NCc2ccsc2)CCOCC1 | 107.3%
30 | O=C(Cn1cncn1)NCC1CCN(Cc2ccccc2Cl)CC1 | -9.372%
31 | COc1ccc2c(c1)c(-c1nc(N(C)C)ncc1CN)cn2C | 69.63%
32 | OCCN1CCC(CNCCOCC(F)(F)F)CC1 | 0.8425%
33 | O=C(CN1CCOCS1(=O)=O)NCCc1ccc(Cl)cc1 | 2.599%
34 | CCCn1ncc(C(=O)N2CCC(N3CCCCC3)CC2)c1C | -9.333%
35 | Cc1csc(N2CCCN(C(=O)c3ccsc3)CC2)n1 | 30.07%
36 | COc1nn(C)c2c1CCCN(S(=O)(=O)c1cccc(C)c1)C2 | 0.0765%
37 | Cc1nnsc1C(=O)N(C)Cc1nc(-c2ccccn2)no1 | -8.145%
38 | Cl.O=C(NCC1CCCO1)c1cc(-c2ccncc2)c2cnccc2n1 (stereo unspecified) | 81.36%
39 | CC(C)Cc1nc(CCn2ccc(=O)[nH]c2=O)n(-c2ccccn2)n1 | 0.8317%
40 | Cc1csc(N2CCN(CC(=O)Nc3c(C)n[nH]c3C)CC2C)n1 (stereo unspecified) | 7.256%
41 | N#CCSCC(=O)NCC1CCCCC1 | 102.7%
42 | CCn1nc(CC(C)C)cc1C(=O)N1CCN([C@H]2CCCC[C@@H]2O)CC1 | 0.6704%
43 | CN(C)CCCC(=O)N1C[C@H]2CC[C@@H]1CN(Cc1ccccc1)C2 | -3.863%
44 | O=C(NCC(O)c1ccc(F)cc1F)c1cccnc1O (stereo unspecified) | -11.89%

Row | Compound | Percent Effect
45 | c1cncc(-c2noc(CNC3CCCN(c4cccnn4)C3)n2)c1 (stereo unspecified) | -17.88%
46 | C[C@]1(O)CN(CCO)CC[C@@H]1Oc1cccc(F)c1 | 120.3%
47 | Clc1cccnc1N1CCC(C2CCN(Cc3cccnc3)CC2)C1 (stereo unspecified) | -0.1569%
48 | Cc1cc(=O)[nH]c(SC(C)C(=O)N2CCC(c3ncc[nH]3)CC2)n1 (stereo unspecified) | -1.396%
49 | CCOCC1CN(C(=O)c2ccco2)Cc2nn(C)cc21 (stereo unspecified) | 6.633%
50 | CN(C)CCCN(C)c1nccc(N2CCN[C@H]3CS(=O)(=O)C[C@H]32)n1 | -10.75%
51 | CC(=O)NCC1CCN(C(=O)NCCc2ccc3c(c2)OCO3)CC1 | -2.588%
52 | CN1[C@@H](C(=O)NCC2CC2)C[C@@H]2CN(Cc3ccsc3)C[C@@H]21.O=C(O)C(F)(F)F.O=C(O)C(F)(F)F | 95.65%
53 | O=C(O)C(F)(F)F.O=C(O)C(F)(F)F.O=C(c1ccc(F)cc1)N1CCN2C[C@H](Oc3cccnc3)C[C@H]2C1 | -2.866%
54 | CN(Cc1ccncn1)C(=O)CCc1[nH]nc2c1CCCC2 | 105.8%
55 | Cc1ccc(C(=O)N2CCN(CCC(C)(C)C)CC2)c(=O)[nH]1 | -8.325%
56 | CCc1cc2cc(OC)c(OC)cc2nc1SCCN1CCCCC1.Cl | 130.7%
57 | CCC1=NN2C(=N)/C(=C\c3cccn3-c3ccc(Br)cc3)C(=O)N=C2S1 | 83.94%
58 | O=C(NCc1ccc(N2CCSCC2)cc1)NCc1cc[nH]n1 | -6.382%
59 | CCCn1cnc2c1CN(S(=O)(=O)Cc1ccccc1)[C@H](C(=O)OC)C2 | -5.674%
60 | O=C(c1ccc(Cl)cc1)N1CCC(N2CCCOC2=O)CC1 | 100%
61 | Cc1ncsc1CCN1CCN(C(=O)c2ccc(=O)[nH]c2)CC1 | 12.93%
62 | CC1=C(c2ccc(C(C)C)cc2)S(=O)(=O)N=C1N1CCc2ccccc21 | 127.3%
63 | COCCNS(=O)(=O)c1cccc2c1CN(C(=O)c1ccccc1)CC2 | 14.65%
64 | Cc1nc(C)n(CC2CN(Cc3cccc4c3OCCO4)CCO2)n1 (stereo unspecified) | -0.04658%
65 | CCC(C)(C)NC(=O)Cn1cc(C(N)=O)c(-c2ccccc2)n1 | -8.057%
66 | Cc1nc(CN(C)C2CCN(Cc3nc4c(F)cccc4[nH]3)C2)no1 (stereo unspecified) | 95.7%

Row | Compound | Percent Effect
67 | COC(=O)c1cccc(C(=O)N(C)Cc2cccc(O)c2)c1 | 112.7%
68 | COc1cc(N2CCCC3(CCN(c4cncnc4)C3=O)C2)ncn1 (stereo unspecified) | -10.96%
69 | COCCN1C(=O)CCC12CCCN(C(=O)CC1CC1)CC2 (stereo unspecified) | 103.4%
70 | CC(C)n1ccnc1CN1CCCN(C(=O)CC2C=CCC2)CC1 (stereo unspecified) | 11%
71 | OC(CNCCn1cccn1)COc1ccc(Br)cc1 (stereo unspecified) | 2.37%
72 | O=C(Nc1cccc(N2CCCC2)c1)C1CCCN1c1nccs1 (stereo unspecified) | -13.09%
73 | Cn1cc(CC2CCN(C(=O)NCCCc3ccc(O)cc3)C2)cn1 (stereo unspecified) | 109.7%
74 | O=C(CCN1C(=O)CCC1=O)Nc1ccc(OCC(F)(F)F)nc1 | -54.38%
75 | O=C(c1ccc2c(c1)CCC2)N1CCCCC1C1OCCO1 (stereo unspecified) | -21.29%
76 | N#Cc1cccc(CN2C[C@H](OCC3CCOCC3)[C@H]3COC[C@H]32)c1.O=C(O)C(F)(F)F | -3.694%
77 | O=C(Cc1ccsc1)N1CCOC(c2nc(-c3ncccn3)no2)C1 (stereo unspecified) | 131.4%
78 | CN1CCC(N2CCCC(C(=O)N3Cc4ccccc4C3)C2)CC1 (stereo unspecified) | 88.48%
79 | O=C(c1ccccc1F)N1CCOC(c2nc(-c3ncccn3)no2)C1 (stereo unspecified) | 128.4%
80 | N#Cc1ccccc1OCCN1CCCCC1C(=O)N1CCOCC1 (stereo unspecified) | 9.052%
81 | O=C(O)C1c2nc[nH]c2CCN1Cc1ccc(-c2ccccc2)s1 (stereo unspecified) | -13.4%
82 | COc1ccc2cc(C3CN(C(=O)CCNC(C)=O)CCO3)ccc2c1 (stereo unspecified) | -5.377%
83 | COCC(=O)N1C[C@@H]2COC[C@]2(COC)C1 | -5.007%
84 | N#CCCN(c1ccc(F)cc1)S(=O)(=O)CC1CCCCO1 (stereo unspecified) | -8.338%
85 | O=C(C1CCCC1)N1CC2(CCN(C3COC3)CC2)Cc2ccccc21 | 95.07%
86 | O=C(c1ccncc1)N1CCc2c(COCC3CC3)cncc2C1 | -2.638%
87 | Cc1n[nH]c(SCC(=O)N[C@@H](C)C(N)=O)n1 | -9.569%
88 | Cc1cc(N2CCN(C(=O)c3cn(C)c4ccccc34)CC2)nc(C)n1 | 1.104%

Row | Compound | Percent Effect
89 | Cc1cc(C)n(CC2(CNC(=O)C(c3ccccc3C)N(C)C)CC2)n1 (stereo unspecified) | -3.627%
90 | CC(C)CN1CCCn2nc(CNC(=O)Cc3cccc(O)c3)cc2C1 | 6.027%
91 | Clc1cccc(-c2noc(CCN3CCN(c4ccncc4)CC3)n2)c1 | 4.288%
92 | COc1cc(F)c(-n2cnc(CCNC(C)=O)c2)cc1F | -17.55%
93 | CCn1c(C)nnc1CN(C)C1CCN(CCc2ccncc2)C1 (stereo unspecified) | 1.632%
94 | COCCO[C@H]1CCN(c2cc(OC)ncn2)[C@H]1Cc1ccncc1 | -8.224%
95 | CCCc1nc(C)c(CNc2nc(C)nc3onc(C)c23)s1 | 18.49%
96 | Cc1n[nH]c(C)c1CCC(=O)NCC1CCCN(C2CCCC2)C1 (stereo unspecified) | 80.33%
97 | CC(CO)NS(=O)(=O)c1cccc(C(C)C)c1 (stereo unspecified) | -1.865%
98 | Cc1csc(NC(=O)C2(C)CCCO2)n1 (stereo unspecified) | -5.614%
99 | NCC1CCCCN1Cc1cc(O)c2cccc(F)c2n1 (stereo unspecified) | -47.52%
100 | Cc1cnn(C2CCCN(C(=O)COc3ccc(C(N)=O)cc3)C2)c1 (stereo unspecified) | -8.397%
101 | COc1ccccc1C(=O)N1CCC(Oc2ccc(C#N)cn2)CC1 | -9.351%
102 | COc1ccc(CNCc2cc(Br)c3c(c2)OCO3)cc1 | -3.854%
103 | O=C(c1cc[nH]n1)N(Cc1ccc(F)cc1)CC1CC1 | -5.824%
104 | CN1CC(c2ccccc2)CC2(CCN(Cc3ncc[nH]3)CC2)C1 (stereo unspecified) | -21.2%
105 | CCCn1nc2c(cc1=O)CN(CCS(C)(=O)=O)CC2 | 0.2637%
106 | Cc1ccc(CNC(=O)Nc2cc(C(F)(F)F)c[nH]c2=O)cn1 | 3.357%
